Measurements: PubChem BioAssay (EPA / NIEHS)
Inconclusive results are not listed. Calls of active or inactive are those of the source. The calls were made as follows: active = hit-call score of the fitted dose curve at least 0.9, where 1 is the maximum; inconclusive = response in the unintended direction; inactive = score below 0.9.

How the values were obtained:
[1] = target: human AMP-activated Protein Kinase, alpha 1 (AMPKa1), PRKAA1 (gene 5562) (UniProt Q13131); assay: NVS_ENZ_hAMPKa1: NovaScreen (NVS) Enzymatic Assay for human AMP-activated Protein Kinase, alpha 1 (AMPKa1) (AID 2283130)
Sequence of human AMP-activated Protein Kinase, alpha 1 (AMPKa1), PRKAA1 (gene 5562) (Q13131 whole entry, looked up): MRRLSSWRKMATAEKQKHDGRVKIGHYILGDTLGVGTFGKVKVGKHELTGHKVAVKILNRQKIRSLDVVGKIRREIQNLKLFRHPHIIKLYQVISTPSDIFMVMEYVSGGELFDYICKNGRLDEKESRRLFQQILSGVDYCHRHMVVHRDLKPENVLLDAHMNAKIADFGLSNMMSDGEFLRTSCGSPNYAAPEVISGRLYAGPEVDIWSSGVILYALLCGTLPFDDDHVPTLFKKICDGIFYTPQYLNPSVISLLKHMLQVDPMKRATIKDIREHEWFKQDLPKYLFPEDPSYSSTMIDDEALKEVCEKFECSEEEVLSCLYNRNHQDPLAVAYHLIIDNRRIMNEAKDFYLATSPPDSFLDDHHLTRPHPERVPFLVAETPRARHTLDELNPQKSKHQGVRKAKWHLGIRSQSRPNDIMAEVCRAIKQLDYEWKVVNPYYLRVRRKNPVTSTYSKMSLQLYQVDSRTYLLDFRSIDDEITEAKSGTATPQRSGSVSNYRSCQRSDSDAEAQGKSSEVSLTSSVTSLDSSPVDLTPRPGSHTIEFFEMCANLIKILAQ
Method: NVS_ENZ_hAMPKa1 is a biochemical, single-readout assay that uses extracted gene-proteins in a cell-free assay. Measurements were taken 1 hour after chemical dosing in a 384-well plate.NVS_ENZ_hAMPKa1 is one of one assay component(s) measured or calculated from the NVS_ENZ_hAMPKa1 assay. It is designed to make measurements of enzyme activity, a form of enzyme reporter, as detected with fluorescence intensity signals by Fluorescence and electrophoretic mobility shift technology.Data from the assay component NVS_ENZ_hAMPKa1 was analyzed into 1 assay endpoint. This assay endpoint, NVS_ENZ_hAMPKa1, was analyzed in the positive analysis fitting direction relative to DMSO as the negative control and baseline of activity. Using a type of enzyme reporter, loss-of-signal activity can be used to understand changes in the enzymatic activity as they relate to the gene PRKAA1. Furthermore, this assay endpoint can be referred to as a primary readout, because this assay has produced multiple assay endpoints where this one serves a enzymatic activity function. To generalize the intended target to other relatable targets, this assay endpoint is annotated to the kinase intended target family, where the subfamily is serine/threonine kinase. […]

Caspase-1 (Homo sapiens) = Caspase-1 (Homo sapiens) (UniProt P29466); assay: NVS_ENZ_hCASP1: NovaScreen (NVS) Enzymatic Assay for human Caspase 1 (CASP1) (AID 2283132)
Sequence of Caspase-1 (Homo sapiens) (P29466 whole entry, looked up): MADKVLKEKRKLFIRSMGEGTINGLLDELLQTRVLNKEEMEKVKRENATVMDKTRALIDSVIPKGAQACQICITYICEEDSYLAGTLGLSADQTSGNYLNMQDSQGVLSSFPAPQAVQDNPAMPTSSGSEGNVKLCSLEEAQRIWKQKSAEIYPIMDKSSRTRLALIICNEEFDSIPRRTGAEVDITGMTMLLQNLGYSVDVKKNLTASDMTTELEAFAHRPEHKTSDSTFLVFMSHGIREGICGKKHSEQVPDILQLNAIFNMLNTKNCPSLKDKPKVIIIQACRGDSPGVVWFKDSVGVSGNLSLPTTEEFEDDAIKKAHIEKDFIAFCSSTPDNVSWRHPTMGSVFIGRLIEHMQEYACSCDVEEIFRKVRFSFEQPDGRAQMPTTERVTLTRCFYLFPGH
Outline: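 Compounds were first tested in duplicate at 25 uM, with follow-up concentration series up to 50 uM. The bacterially expressed enzyme was read by fluorescence at 1 h post-dosing. Signal loss versus DMSO baseline indicates reduced enzyme activity.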

[2] = target: human Caspase 2 (CASP2), CASP2 (gene 835) (UniProt P42575); assay: NVS_ENZ_hCASP2: NovaScreen (NVS) Enzymatic Assay for human Caspase 2 (CASP2) (AID 2283135)
Sequence of human Caspase 2 (CASP2), CASP2 (gene 835) (P42575 whole entry, looked up): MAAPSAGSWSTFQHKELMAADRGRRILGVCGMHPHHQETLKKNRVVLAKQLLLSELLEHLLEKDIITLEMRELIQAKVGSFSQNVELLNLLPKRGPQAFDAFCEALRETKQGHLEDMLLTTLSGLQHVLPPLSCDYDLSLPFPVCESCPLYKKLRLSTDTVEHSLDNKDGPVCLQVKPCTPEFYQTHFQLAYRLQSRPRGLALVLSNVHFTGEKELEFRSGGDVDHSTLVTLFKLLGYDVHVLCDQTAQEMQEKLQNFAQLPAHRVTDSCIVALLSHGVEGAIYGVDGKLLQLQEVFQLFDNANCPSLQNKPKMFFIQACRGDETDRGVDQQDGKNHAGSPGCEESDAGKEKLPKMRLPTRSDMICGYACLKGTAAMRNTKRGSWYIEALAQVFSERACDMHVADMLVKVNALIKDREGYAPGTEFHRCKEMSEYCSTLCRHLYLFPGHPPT
Method: NVS_ENZ_hCASP2 is a biochemical, single-readout assay that uses extracted gene-proteins from E. coli in a cell-free assay. Measurements were taken 1 hour after chemical dosing in a 96-well plate.NVS_ENZ_hCASP2 is one of one assay component(s) measured or calculated from the NVS_ENZ_hCASP2 assay. It is designed to make measurements of enzyme activity, a form of enzyme reporter, as detected with fluorescence intensity signals by Fluorescence technology.Data from the assay component NVS_ENZ_hCASP2 was analyzed into 1 assay endpoint. This assay endpoint, NVS_ENZ_hCASP2, was analyzed in the positive analysis fitting direction relative to DMSO as the negative control and baseline of activity. […] Furthermore, this assay endpoint can be referred to as a primary readout, because this assay has produced multiple assay endpoints where this one serves a enzymatic activity function. […]
Binding assays used specific radioligands (tritiated, iodinated) with non-radioactive competitive displacement ligands in agonist or antagonist protocols (as indicated) and various reference compounds and inhibitors to titrate specific binding to receptors and transporters. Most enzyme assays (CYPs, kinases, phosphatases, proteases, HDACs) used recombinant protein and specific substrates (fluorescence mostly, some colorimetric and radioactive) and inhibitors, followed by a biochemical separation of substrate and product. […]

Caspase-3 (Homo sapiens) = Caspase-3 (Homo sapiens) (UniProt P42574); assay: NVS_ENZ_hCASP3: NovaScreen (NVS) Enzymatic Assay for human Caspase 3 (CASP3) (AID 2283139)
Sequence of Caspase-3 (Homo sapiens) (P42574 whole entry, looked up): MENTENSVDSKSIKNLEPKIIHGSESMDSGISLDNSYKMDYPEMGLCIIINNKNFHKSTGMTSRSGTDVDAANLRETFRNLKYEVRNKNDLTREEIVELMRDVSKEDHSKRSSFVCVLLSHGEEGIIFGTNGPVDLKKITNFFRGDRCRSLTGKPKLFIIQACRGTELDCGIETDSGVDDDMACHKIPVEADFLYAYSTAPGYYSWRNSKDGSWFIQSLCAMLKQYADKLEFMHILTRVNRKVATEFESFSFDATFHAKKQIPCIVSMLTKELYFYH
Outline: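 Single-concentration screening at 25 uM in duplicate, with concentration-response follow-up to a 50 uM maximum for chemicals passing the threshold. Caspase-3 (human, E. coli-expressed) activity was read as substrate fluorescence after 1 h, with loss of signal relative to DMSO.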

SMILES: CO/C=C(/C(=O)OC)c1ccccc1Oc1cc(Oc2ccccc2C#N)ncn1
- outcome [1]: inactive

SMILES: CNC(=S)S
- outcome (Caspase-1 (Homo sapiens)): inactive
- outcome [2]: inactive

SMILES: CC(Oc1ccc(Cl)cc1Cl)C(=O)O (stereo not given)
- outcome (Caspase-3 (Homo sapiens)): inactive

SMILES: C#CCOS(=O)OC1CCCCC1Oc1ccc(C(C)(C)C)cc1 (stereo not given)
- outcome (Caspase-3 (Homo sapiens)): inactive
